Bioassay records from PubChem.
Shown are actives, neighbours in structure and some others; about 7.2% of the full set was active somewhere.
Lassa entry inh: qHTS for Inhibitors of binding or entry into cells for Lassa Virus | Lassa virus pseudotype entry inhibition, cell reporter | Potency, µM (top dose mostly 37.9 µM), hits mostly inhibitors | 300,000 tested, 1.2% active | AID 540256, 2011; calls by dose curve; tested in HEK293 cells; further: nearly all actives have a fitted effect of over 50% in size
Sm TGR inh: qHTS Assay for the Inhibitors of Schistosoma Mansoni Peroxiredoxins; 360,000 tested, 3% active; Potency, µM (doses to about 114 µM), actives largely listed as inhibitors; purified TGR, DTNB reduction, TNB absorbance 405 nm; Schistosoma mansoni thioredoxin glutathione reductase (TGR), Q962Y6; further: nearly all actives have a fitted effect of over 60% in size
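Kinetic colorimetric format: TGR-catalysed, NADPH-driven DTNB reduction monitored via TNB absorbance. Enzyme dispensed at 20 nM; compound exposure 15 min at room temperature before reaction start.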
FMDV antiviral: High Throughput Screening for Foot and Mouth Disease Virus Antivirals. FMDV antiviral cell-based qHTS. Potency, µM (titrated, usually from 57.9 µM), hits mostly inhibitors. 410,000 tested, 1.2% active. AID 1159524, 2015; calls by dose curve; tested in HEK293T cells; further: read-out not given here; nearly all actives have a fitted effect of over 45% in size
Marburg entry inh: qHTS for inhibitors of binding or entry into cells for Marburg Virus; Marburg virus pseudotyped entry inhibition, cell reporter; Potency, µM (doses to about 37.8 µM), hits mostly inhibitors; 300,000 tested, 1.8% active; calls by dose curve; tested in HEK293 cells
HCV inhibitor: qHTS Assay for Inhibitors of Hepatitis C Virus (HCV) | Huh7.5.1 HCVcc-Cre infection, luciferase reporter, 44 h | Potency, µM (top dose mostly 41.8 µM), hits mostly inhibitors | 340,000 tested, 3.4% active
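After 44 h co-culture of compound, cells and HCVcc-Cre (~0.5 moi), substrate is added for 15 min at room temperature and luciferase measured over 15 sec. Cells were seeded at 1,000/well and pre-cultured 4 h.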
RE007 growth inh: qHTS Assay for Inhibitors of the HIV-1 protein Vpr; S. pombe RE007 Vpr strain, BacTiter-Glo ATP luminescence, 24 h; AID 651644, 2012; 360,000 tested, 0.21% active; Potency, µM (highest dose often 92.2 µM), actives largely listed as inhibitors; active means well fitted falling curve with a large enough effect; inconclusive means small, poorly fitted or top-dose-only effect; inactive means no such curve, though single readings can be large or run the other way; further: nearly all actives have a fitted effect of over 50% in size
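Fission yeast RE007 carrying one integrated HIV-1 vpr copy, seeded at OD 0.01 in PMG+AL medium with 23 nL pinned compound. Grown 24 h at 30 degrees; viability read by BacTiter-Glo luminescence after 5 min.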
A number is an active result; - = inactive; ? = inconclusive; . = not tested or not shown; [ ] = another dose, or the depositor's remark. Unless noted, the call rests on the fitted dose curve; in most records, active means well fitted curve in the direction sought with a large enough effect; inconclusive means small, poorly fitted or top-dose-only effect, or another doubt; inactive means no such curve, though single readings can be large; an effect the other way counts as inactive or inconclusive.

SMILES	Lassa entry inh	Sm TGR inh	FMDV antiviral	Marburg entry inh	HCV inhibitor	RE007 growth inh
N=c1ccn(Cc2ccc(Cl)cc2)cc1	?	-	?	?	1.1µM	-
CCn1c(/C=C2/C(=O)N(C)c3ccccc32)nc2ccccc2c1=O	?	-	?	-	-	-
COc1c(C(N)=O)cc(-c2ccc(Cl)cc2)cc1-c1ccc(S(N)(=O)=O)cc1	25µM	.	.	.	.	.
CSc1cccc(NC(=O)C2CCN(c3ncnc4c3nc3n4CCCCC3)CC2)c1	-	-	-	.	.	.
CC(C)(C)C(=O)Nc1nc2c(s1)CN(Cc1ccccc1)CC2	-	25µM	-	?	?	-
CCc1ccc(-c2nc(CN3CCC(C(=O)N4CCN(c5ccccc5)CC4)CC3)c(C)o2)cc1	?	-	?	?	?	-
O=c1oc2ccccc2cc1-c1nc(-c2cccs2)no1	-	-	-	.	.	.
Cn1c(O)c(N=NC(=N)N)c2ccccc21	.	-	-	.	-	-
COC(C#CCCN(C)C)(c1ccccc1)c1ccccc1	?	28µM	?	-	-	?
CN(C)S(=O)(=O)c1cccc(-c2nn(-c3ccccc3)cc2/C=C2\SC(=S)NC2=O)c1	?	-	?	22µM	-	-
COc1ccccc1C=NN=C(N)C(N)=NN=Cc1ccccc1OC	-	.	-	-	-	-
COc1ccc(C(=O)NNc2ncnc3c2cnn3-c2cccc(Cl)c2)cc1OC	?	-	-	.	.	.
N#Cc1c(/N=C/c2cccs2)sc2c1CCCCC2	?	-	?	?	10µM	-
Cc1cc(Br)cn2c(Cc3ccsc3)c(-c3ccco3)nc12	.	.	35µM	.	.	-
COc1ccc(S(=O)(=O)N(Cc2nc(-c3ccc(C)cc3)no2)C2CCCCC2)cc1	-	-	-	-	.	.
O=C(Nc1ccccc1Sc1ccccc1)C1CCCO1 (stereo unspecified)	-	45µM	.	-	-	-
COC(=O)c1cc(OC)c(OC)cc1NC(=O)c1ccco1	-	-	?	-	6.3µM	-
COC(=O)c1ccccc1C(=O)N1CCc2c(cnc(C)c2CNC(=O)c2ccccc2F)C1	.	.	-	.	.	.
Cc1nc(NC2=NCN(CCCN3CCOCC3)CN2)nc2c(C)cccc12	?	-	-	?	7.1µM	-
Cc1ccc(C)c2c3c([nH]c12)-c1nonc1CC3	-	?	-	-	10µM	-
OC(COC(c1ccccc1)c1ccccc1)CN1CCc2ccccc2C1 (stereo unspecified)	-	-	-	?	?	-
O=[N+]([O-])c1cccc(/C=N/Nc2nc(N3CCOCC3)nc(N3CCOCC3)n2)c1	-	-	-	?	-	-
Cc1nc2c(-c3ccccc3)c(C)[nH]n2c(=O)c1Cc1ccc(Br)cc1	?	-	?	?	.	.
CSc1nnc(N2C(=O)C(O)=C(C(=O)c3ccco3)C2c2cccc(Cl)c2)s1 (stereo unspecified)	.	8.9µM	-	.	-	-
COC(=O)[C@@H]1CCCN1Cc1ccc2c(c1)CN(Cc1coc3ccccc3c1=O)CCO2	.	.	-	.	.	.
SMILES	Lassa entry inh	Sm TGR inh	FMDV antiviral	Marburg entry inh	HCV inhibitor	RE007 growth inh
Nc1nccc(-c2c(-c3ccc(F)cc3)nn3cc(C(F)(F)F)ccc23)n1	-	.	.	.	.	.
Cc1ccc(/C=C/C(=O)Nc2ccccc2C(N)=O)o1	-	22.4µM	-	?	.	.
O=C(O[C@@H]1Cc2c(O)cc(O)cc2O[C@@H]1c1cc(O)c(O)c(O)c1)c1cc(O)c(O)c(O)c1	.	11µM	.	.	.	.
C=C(C(C)=O)C(O)c1ccc(C(F)(F)F)cc1 (stereo unspecified)	.	.	.	-	.	.
CCCCNc1c(-c2cccc(-c3cc(C(C)=O)cs3)c2)nc2ccc(C)cn12	.	-	?	.	?	-
N#C/C(=C/c1ccc(Sc2nc3ccccc3[nH]2)o1)c1ccccc1F	-	-	?	-	11µM	-
CC(=O)n1cc([C@H]2C=C(C(=O)N3CCN(Cc4ccccc4)CC3)O[C@@H](OCc3ccc(CO)cc3)C2)c2ccccc21	.	18µM	-	.	?	-
Cc1ccc(C(=O)OC[C@H]2O[C@H](Cl)C[C@H]2OC(=O)c2ccc(C)cc2)cc1	.	.	.	-	.	.
COc1cccc(OCc2cc(/C=N/Nc3ccc(C(=O)O)cc3)ccc2OC)c1	.	-	0.891µM	-	-	-
O=C(/C=C/c1ccc([N+](=O)[O-])cc1)c1ccccc(=O)c1O	?	.	13µM	?	7.9µM	-
CCCCN(C)CCNC(=O)c1ccc2c(c1)NC(=O)CN2	-	-	-	.	.	.
CS(=O)(=O)c1sc2nc(-c3cccs3)cc(-c3ccccc3)c2c1N	-	-	-	-	8.9µM	-
COc1ccc(CN(C)C(=O)/C=C/c2ccc(S(=O)(=O)N3CCCCCC3)cc2)cc1	5µM	-	?	?	11µM	-
Cc1cc(=O)c2c(O)cc(O)c(C)c2o1	.	.	-	.	.	.
CCc1cccc(CC)c1NC(=O)CCS(=O)(=O)c1ccc2c(c1)CCN2C(C)=O	-	-	-	-	.	.
Cc1cc(C)c2cc(CN(Cc3ccco3)C(=O)NCc3ccccc3)c(=O)[nH]c2c1	?	50.1µM	-	2.82µM	?	-
Cc1ccc2nc(N(CCCN(C)C)C(=O)c3ccc(Br)s3)sc2c1	?	-	-	?	10µM	-
Cc1ccc(-c2nn(-c3ccccc3)cc2CO)cc1	?	-	-	-	-	-
Cc1nc2ccccc2n2c(O)c(CC(=O)O)cc12	-	35.5µM	.	-	-	-
O=[N+]([O-])c1ccc2c(c1)nc1n2CCCCC1	?	-	-	?	-	-
CCOc1ccc(NC(=S)NNC(=O)c2cc(Br)ccc2Cl)cc1	-	-	-	-	-	-
COc1ccc(-c2csc(Nc3ccccc3)n2)cc1	?	-	-	?	14µM	-
COC(=O)c1cc2sc(C)cc2n1Cc1ccc(Br)cc1F	.	-	-	-	.	.
O=C(c1ccc2c(c1)N(Cc1ccccc1F)C(=O)c1ccccc1S2=O)N1CCCCC1 (stereo unspecified)	-	-	-	-	.	.
Cn1c(Sc2ccc(Br)cc2)c(C=O)c2ccccc21	10µM	-	?	?	?	-
SMILES	Lassa entry inh	Sm TGR inh	FMDV antiviral	Marburg entry inh	HCV inhibitor	RE007 growth inh
C(=N\N1CCN(C2c3ccccc3-c3ccccc32)CC1)/c1ccncc1	-	-	-	-	-	-
CCc1cccc(N2C(=O)CSC23C(=O)N(Cc2ccccc2F)c2ccccc23)c1 (stereo unspecified)	10µM	-	?	.	.	.
O=C(CSc1nc(-c2ccco2)cc(C(F)(F)F)n1)NN1CCOCC1	-	.	-	-	-	-
C/C(CCC(=O)OC[C@H]1O[C@H](C#Cc2ccccc2)C=C[C@@H]1Oc1ccc(C)cc1)=N\OC[C@@H](O)COCc1ccco1	.	.	.	-	.	.
C=CCOC(=O)N[C@@H](c1cccc(OC)c1)[C@@H](C)C=CCC(=O)O	.	.	.	-	.	.
CCOc1ccccc1N1CCN(CC(=O)Nc2ccnn2C2CCCC2)CC1	.	-	?	.	13µM	-
COCC(=O)N1CCC2(CC1)CCN(c1ccncc1)CC2	.	.	-	.	.	.
CCN1CCN(C(=O)c2cn(CCOC)c(=O)c3c2c2ccccc2n3C)CC1	-	-	-	-	-	-
COc1cc(OC)c(C(=O)NCc2nc(-c3ccccc3)no2)cc1OC	?	-	-	?	.	.
